From paper PMC7862700, “An all-to-all approach to the identification of sequence-specific readers for epigenetic DNA modifications on cytosine”

Experiments:
Assay in all cases: DAPPL (digital affinity profiling via proximity ligation, sequencing); 10 mM Tris-HCl pH 7.5, 50 mM NaCl, 1 mM DTT, 4% glycerol, room temperature, 30 min; GST-TFs on glutathione beads, 16-mer random dsDNA library, 0.1% formaldehyde crosslink after washing; high values mean tight binding
[1] = target: T1, FLI1 (Homo sapiens, UniProt Q01543 1-452); details: protein: recombinant; tags: N-terminal GST; dsDNA, one strand shown
T1 sequence: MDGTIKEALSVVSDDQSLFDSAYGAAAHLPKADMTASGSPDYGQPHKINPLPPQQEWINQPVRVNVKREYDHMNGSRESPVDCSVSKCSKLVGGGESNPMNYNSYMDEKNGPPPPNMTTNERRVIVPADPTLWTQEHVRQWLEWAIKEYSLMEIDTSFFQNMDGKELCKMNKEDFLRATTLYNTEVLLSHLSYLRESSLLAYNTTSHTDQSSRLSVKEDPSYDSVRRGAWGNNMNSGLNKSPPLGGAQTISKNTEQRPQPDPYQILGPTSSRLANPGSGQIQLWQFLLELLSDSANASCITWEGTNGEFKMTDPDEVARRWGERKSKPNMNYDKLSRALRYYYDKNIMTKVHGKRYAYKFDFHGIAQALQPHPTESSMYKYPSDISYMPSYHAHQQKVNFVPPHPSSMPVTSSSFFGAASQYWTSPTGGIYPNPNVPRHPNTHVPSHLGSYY
Method in brief: (§1)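 Binding signal is defined as a hexamer's read frequency for one factor over its frequency for the tag-only sample. To obtain reads, GST-fused human transcription factors were expressed in yeast, captured on glutathione beads, barcoded with DNA and pooled with that sample. Pools met 200 nmole of a 16-mer random double-stranded DNA library in Tris/NaCl/DTT/glycerol buffer for 30 min at room temperature before washing, 0.1% formaldehyde crosslinking, proximity ligation (BsaI/T4 ligase, 1 h, 37 °C), PCR and Illumina NextSeq500 sequencing.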

[2] = target: T2, ELK1 (Homo sapiens, UniProt P19419 1-428); details: protein: recombinant; tags: N-terminal GST; dsDNA, one strand shown
T2 sequence: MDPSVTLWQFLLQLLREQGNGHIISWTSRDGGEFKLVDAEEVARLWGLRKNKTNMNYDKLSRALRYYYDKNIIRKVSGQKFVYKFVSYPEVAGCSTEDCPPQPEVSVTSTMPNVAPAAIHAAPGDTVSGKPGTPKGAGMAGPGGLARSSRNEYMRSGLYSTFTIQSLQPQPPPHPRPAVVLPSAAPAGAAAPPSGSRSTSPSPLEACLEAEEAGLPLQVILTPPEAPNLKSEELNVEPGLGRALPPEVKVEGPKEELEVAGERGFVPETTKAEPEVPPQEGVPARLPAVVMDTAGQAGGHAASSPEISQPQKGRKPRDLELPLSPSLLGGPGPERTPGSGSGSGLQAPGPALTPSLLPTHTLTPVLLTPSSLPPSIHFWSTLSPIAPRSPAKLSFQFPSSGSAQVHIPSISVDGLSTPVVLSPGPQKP
Method in brief: as §1

[3] = target: T3, GABPA (Homo sapiens, UniProt Q06546 1-454); details: protein: recombinant; tags: N-terminal GST; dsDNA, one strand shown
T3 sequence: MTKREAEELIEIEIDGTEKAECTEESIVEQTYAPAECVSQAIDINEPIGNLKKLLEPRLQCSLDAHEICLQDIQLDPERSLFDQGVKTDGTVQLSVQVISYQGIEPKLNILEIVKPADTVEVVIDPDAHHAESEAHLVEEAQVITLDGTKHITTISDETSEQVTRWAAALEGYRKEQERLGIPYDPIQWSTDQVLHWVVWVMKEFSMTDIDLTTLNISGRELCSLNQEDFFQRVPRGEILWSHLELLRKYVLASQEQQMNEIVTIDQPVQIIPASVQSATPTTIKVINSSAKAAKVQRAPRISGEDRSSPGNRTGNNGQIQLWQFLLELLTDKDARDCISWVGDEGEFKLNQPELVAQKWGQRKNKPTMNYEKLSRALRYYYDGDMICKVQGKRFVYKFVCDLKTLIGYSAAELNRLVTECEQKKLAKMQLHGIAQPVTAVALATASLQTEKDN
Method in brief: as §1

[4] = target: T4, ERG (Homo sapiens, UniProt P11308 1-479); details: protein: recombinant; tags: N-terminal GST; dsDNA, one strand shown
T4 sequence: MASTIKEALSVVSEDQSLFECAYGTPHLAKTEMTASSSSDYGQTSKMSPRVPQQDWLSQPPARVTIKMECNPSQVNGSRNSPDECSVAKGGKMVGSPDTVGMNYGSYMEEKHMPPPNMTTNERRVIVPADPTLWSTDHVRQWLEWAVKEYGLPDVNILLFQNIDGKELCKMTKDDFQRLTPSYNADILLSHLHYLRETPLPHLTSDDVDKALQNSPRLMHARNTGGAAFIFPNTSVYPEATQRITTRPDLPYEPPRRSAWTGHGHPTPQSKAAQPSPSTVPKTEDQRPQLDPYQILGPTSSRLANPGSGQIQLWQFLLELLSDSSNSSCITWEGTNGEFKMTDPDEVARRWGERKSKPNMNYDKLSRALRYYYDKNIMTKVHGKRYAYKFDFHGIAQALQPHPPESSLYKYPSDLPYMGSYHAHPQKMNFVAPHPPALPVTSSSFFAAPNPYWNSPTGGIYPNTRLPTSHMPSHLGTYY
Method in brief: as §1

[5] = target: ELF1 (Homo sapiens, UniProt P32519 1-619); details: protein: recombinant; tags: N-terminal GST; dsDNA, one strand shown
Chain of ELF1 (P32519 whole entry): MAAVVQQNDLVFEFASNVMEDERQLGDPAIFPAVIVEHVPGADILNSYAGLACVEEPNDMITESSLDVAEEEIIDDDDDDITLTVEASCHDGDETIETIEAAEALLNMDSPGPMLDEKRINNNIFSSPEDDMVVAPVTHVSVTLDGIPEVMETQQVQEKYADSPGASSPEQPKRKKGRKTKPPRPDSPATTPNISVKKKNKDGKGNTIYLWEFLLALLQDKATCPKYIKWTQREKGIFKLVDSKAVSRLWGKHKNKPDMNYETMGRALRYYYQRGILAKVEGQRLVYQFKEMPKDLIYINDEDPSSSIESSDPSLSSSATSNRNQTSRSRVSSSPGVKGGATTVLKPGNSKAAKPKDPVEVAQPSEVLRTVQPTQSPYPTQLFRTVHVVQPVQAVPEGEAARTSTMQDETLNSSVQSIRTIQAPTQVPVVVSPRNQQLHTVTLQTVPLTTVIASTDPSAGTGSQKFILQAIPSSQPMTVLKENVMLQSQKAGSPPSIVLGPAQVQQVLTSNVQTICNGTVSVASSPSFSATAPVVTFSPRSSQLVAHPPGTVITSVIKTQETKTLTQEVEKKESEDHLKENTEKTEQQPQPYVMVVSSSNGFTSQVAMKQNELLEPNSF
Method in brief: as §1

[6] = target: T5, EHF (Homo sapiens, UniProt Q9NZC4 1-300); details: protein: recombinant; tags: N-terminal GST; dsDNA, one strand shown
T5 sequence: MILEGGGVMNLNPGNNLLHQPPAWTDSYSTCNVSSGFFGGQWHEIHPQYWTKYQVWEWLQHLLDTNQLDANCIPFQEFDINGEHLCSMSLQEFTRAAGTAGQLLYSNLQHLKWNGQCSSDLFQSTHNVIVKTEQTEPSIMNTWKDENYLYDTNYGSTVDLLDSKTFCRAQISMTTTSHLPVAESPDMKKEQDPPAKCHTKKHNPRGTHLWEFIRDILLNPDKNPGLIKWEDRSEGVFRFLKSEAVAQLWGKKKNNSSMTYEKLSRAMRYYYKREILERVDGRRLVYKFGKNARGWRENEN
Method in brief: as §1

[7] = target: SPI1 (Homo sapiens, UniProt P17947 1-270); details: protein: recombinant; tags: N-terminal GST; dsDNA, one strand shown
Method in brief: as §1

[8] = target: SPIB (Homo sapiens, UniProt Q01892 1-262); details: protein: recombinant; tags: N-terminal GST; dsDNA, one strand shown
Chain of SPIB (Q01892 whole entry): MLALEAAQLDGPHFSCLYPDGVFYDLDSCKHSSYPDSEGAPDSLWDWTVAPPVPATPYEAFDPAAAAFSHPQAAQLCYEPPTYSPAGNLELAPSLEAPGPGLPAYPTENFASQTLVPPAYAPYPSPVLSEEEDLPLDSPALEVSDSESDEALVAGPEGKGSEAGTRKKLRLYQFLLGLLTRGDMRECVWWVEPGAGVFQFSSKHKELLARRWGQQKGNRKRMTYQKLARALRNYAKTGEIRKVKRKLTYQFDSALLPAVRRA
Method in brief: as §1

[9] = target: T6, FEV (Homo sapiens, UniProt Q99581 1-238); details: protein: recombinant; tags: N-terminal GST; dsDNA, one strand shown
T6 sequence: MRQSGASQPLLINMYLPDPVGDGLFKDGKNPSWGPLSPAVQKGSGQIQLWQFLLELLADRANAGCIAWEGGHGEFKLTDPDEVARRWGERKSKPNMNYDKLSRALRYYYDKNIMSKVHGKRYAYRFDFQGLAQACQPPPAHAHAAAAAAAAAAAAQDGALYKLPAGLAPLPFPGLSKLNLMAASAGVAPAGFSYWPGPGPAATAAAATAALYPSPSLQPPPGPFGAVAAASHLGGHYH
Method in brief: as §1

[10] = target: ETV5 (Homo sapiens, UniProt P41161 1-510); details: protein: recombinant; tags: N-terminal GST; dsDNA, one strand shown
Chain of ETV5 (P41161 whole entry): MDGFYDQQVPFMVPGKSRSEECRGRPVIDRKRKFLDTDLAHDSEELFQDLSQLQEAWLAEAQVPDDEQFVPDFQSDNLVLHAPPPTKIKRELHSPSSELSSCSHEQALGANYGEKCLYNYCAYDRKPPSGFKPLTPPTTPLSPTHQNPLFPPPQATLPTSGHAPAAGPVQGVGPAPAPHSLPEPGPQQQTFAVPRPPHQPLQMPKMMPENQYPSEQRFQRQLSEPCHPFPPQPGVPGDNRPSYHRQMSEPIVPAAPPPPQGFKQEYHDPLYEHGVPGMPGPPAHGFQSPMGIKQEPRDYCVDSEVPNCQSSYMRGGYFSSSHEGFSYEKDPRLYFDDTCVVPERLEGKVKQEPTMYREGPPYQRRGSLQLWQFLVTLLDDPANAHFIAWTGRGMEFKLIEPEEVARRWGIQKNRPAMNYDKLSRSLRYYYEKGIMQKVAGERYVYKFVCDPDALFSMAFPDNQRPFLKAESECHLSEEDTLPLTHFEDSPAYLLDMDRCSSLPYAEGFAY
Method in brief: as §1

[11] = target: HSF1 (Homo sapiens, UniProt Q00613 1-529); details: protein: recombinant; tags: N-terminal GST; chain copies: 3; dsDNA, one strand shown
Chain of HSF1 (Q00613 whole entry): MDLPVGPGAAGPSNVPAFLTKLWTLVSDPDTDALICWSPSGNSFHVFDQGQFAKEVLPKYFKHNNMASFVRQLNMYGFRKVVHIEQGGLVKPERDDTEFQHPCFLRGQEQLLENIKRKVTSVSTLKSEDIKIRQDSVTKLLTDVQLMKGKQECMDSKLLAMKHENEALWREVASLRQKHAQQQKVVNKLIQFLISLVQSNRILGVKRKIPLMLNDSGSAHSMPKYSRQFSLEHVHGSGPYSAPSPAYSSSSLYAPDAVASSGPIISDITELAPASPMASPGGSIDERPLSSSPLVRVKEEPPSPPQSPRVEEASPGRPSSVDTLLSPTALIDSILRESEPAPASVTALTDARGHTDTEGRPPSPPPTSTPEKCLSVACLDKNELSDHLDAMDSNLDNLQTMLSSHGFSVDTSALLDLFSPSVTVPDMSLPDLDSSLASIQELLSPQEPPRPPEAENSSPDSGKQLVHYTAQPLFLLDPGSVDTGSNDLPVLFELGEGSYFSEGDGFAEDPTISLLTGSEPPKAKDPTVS
Method in brief: as §1

[12] = target: T7, SPIC (Homo sapiens, UniProt Q8N5J4 1-248); details: protein: recombinant; tags: N-terminal GST; dsDNA, one strand shown
T7 sequence: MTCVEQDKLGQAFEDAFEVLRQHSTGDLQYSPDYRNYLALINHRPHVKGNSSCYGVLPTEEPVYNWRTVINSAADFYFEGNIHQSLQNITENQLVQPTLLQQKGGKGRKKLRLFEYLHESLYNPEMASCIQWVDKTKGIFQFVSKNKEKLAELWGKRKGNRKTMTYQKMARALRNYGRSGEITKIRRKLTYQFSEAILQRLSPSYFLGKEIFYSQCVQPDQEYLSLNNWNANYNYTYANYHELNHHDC
Method in brief: as §1

[13] = target: ELF4 (Homo sapiens, UniProt Q99607 1-663); details: protein: recombinant; tags: N-terminal GST; dsDNA, one strand shown
Chain of ELF4 (Q99607 whole entry): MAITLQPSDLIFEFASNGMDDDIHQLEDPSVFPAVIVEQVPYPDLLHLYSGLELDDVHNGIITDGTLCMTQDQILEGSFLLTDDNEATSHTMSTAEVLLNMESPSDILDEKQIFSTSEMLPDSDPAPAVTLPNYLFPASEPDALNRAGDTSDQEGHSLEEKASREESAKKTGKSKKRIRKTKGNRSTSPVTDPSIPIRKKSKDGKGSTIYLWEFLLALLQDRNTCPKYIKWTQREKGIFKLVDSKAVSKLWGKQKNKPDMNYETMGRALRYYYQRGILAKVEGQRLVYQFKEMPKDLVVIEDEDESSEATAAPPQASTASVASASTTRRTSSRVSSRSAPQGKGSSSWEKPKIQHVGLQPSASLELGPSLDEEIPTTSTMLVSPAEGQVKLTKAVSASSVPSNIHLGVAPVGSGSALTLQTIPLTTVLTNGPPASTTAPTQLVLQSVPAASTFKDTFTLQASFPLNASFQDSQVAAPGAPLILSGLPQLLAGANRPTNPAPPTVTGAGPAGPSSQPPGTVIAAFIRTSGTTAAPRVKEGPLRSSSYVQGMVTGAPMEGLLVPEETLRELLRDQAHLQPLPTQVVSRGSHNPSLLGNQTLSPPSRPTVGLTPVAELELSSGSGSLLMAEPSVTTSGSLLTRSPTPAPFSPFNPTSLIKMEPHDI
Method in brief: as §1

[14] = target: T8, ELK4 (Homo sapiens, UniProt P28324-2 1-405); details: protein: recombinant; tags: N-terminal GST; dsDNA, one strand shown
T8 sequence: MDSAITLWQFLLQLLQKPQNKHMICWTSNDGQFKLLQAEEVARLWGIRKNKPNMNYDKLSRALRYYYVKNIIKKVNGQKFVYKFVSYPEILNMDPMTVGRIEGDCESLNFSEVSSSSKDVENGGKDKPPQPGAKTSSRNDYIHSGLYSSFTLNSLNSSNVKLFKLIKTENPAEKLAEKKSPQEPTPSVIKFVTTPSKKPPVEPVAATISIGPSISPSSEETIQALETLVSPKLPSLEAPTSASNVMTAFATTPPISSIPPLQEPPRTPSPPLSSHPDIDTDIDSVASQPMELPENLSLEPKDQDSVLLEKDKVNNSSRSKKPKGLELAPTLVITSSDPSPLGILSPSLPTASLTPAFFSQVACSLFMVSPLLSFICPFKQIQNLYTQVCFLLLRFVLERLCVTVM
Method in brief: as §1

[15] = target: T9, ETV2 (Homo sapiens, UniProt O00321 1-342); details: protein: recombinant; tags: N-terminal GST; dsDNA, one strand shown
T9 sequence: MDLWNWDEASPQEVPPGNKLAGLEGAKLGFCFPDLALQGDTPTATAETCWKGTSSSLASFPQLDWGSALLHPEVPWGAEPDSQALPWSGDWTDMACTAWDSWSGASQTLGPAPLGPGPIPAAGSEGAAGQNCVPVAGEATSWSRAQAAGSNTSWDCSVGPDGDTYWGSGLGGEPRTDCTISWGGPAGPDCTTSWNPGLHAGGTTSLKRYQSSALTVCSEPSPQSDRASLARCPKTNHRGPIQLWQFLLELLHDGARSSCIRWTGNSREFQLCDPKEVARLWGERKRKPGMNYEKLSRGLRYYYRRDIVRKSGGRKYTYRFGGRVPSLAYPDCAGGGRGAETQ
Method in brief: as §1

[16] = target: ETV1 (Homo sapiens, UniProt P50549 1-477); details: protein: recombinant; tags: N-terminal GST; dsDNA, one strand shown
Chain of ETV1 (P50549 whole entry): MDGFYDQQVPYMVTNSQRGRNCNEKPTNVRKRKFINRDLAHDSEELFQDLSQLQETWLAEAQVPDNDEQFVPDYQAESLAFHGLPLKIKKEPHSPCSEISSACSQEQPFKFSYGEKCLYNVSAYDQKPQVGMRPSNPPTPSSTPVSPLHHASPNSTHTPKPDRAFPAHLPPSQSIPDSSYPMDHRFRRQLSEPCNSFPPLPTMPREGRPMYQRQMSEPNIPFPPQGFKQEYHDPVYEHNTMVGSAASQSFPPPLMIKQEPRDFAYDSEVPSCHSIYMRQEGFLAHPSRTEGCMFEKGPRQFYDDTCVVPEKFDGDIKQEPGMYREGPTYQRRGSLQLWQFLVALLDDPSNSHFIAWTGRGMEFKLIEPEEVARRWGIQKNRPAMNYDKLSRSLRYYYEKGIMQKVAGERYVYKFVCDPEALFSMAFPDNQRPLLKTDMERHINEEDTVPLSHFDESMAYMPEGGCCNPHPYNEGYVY
Method in brief: as §1

Sequence: CTGGAC
- binding signal [1]: 1.16 fold enrichment (6-mer frequency, TF over GST control)
- binding signal [2]: 1.07 fold enrichment (6-mer frequency, TF over GST control)
- binding signal [3]: 1.17 fold enrichment (6-mer frequency, TF over GST control)
- binding signal [4]: 1.13 fold enrichment (6-mer frequency, TF over GST control)
- binding signal [5]: 1.12 fold enrichment (6-mer frequency, TF over GST control)
- binding signal [6]: 1.13 fold enrichment (6-mer frequency, TF over GST control)
- binding signal [7]: 1.08 fold enrichment (6-mer frequency, TF over GST control)
- binding signal [8]: 1.05 fold enrichment (6-mer frequency, TF over GST control)
- binding signal [9]: 1.1 fold enrichment (6-mer frequency, TF over GST control)
- binding signal [10]: 1.18 fold enrichment (6-mer frequency, TF over GST control)
- binding signal [11]: 1.23 fold enrichment (6-mer frequency, TF over GST control)
- binding signal [12]: 1.1 fold enrichment (6-mer frequency, TF over GST control)
- binding signal [13]: 1.19 fold enrichment (6-mer frequency, TF over GST control)
- binding signal [14]: 1.11 fold enrichment (6-mer frequency, TF over GST control)
- binding signal [15]: 1.2 fold enrichment (6-mer frequency, TF over GST control)
- binding signal [16]: 1.09 fold enrichment (6-mer frequency, TF over GST control)
